High-throughput results from PubChem.
B2AR arrestin – beta2AR (human) beta-arrestin recruitment activity. Potency, µM (top dose mostly 46.1 µM), for inactives: top-dose activation, hits mostly activators. P07550. 330,000 tested, 0.02% active. beta-arrestin recruitment to beta2AR, cell-based reporter;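 note: potency is the fitted concentration of half-maximal effect; 0% = DMSO controls and full agonism = EC100 isoproterenol or metaproterenol; nearly all actives have a fitted effect of over 65% in size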
TSHR antagonist – antagonists of human thyroid stimulating hormone receptor; 330,000 tested, 0.2% active; activity change, negative = inhibition, % at 11.5 µM; TSHR-expressing cells, TSH-stimulated cAMP HTRF, 2 h; hits give low values; P16473;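 active = activity change below a set negative limit, meaning inhibition stronger than a set level, cut at about -70% in these data; inconclusive = activity change between two set negative limits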
Target sequence (P16473 whole entry, looked up): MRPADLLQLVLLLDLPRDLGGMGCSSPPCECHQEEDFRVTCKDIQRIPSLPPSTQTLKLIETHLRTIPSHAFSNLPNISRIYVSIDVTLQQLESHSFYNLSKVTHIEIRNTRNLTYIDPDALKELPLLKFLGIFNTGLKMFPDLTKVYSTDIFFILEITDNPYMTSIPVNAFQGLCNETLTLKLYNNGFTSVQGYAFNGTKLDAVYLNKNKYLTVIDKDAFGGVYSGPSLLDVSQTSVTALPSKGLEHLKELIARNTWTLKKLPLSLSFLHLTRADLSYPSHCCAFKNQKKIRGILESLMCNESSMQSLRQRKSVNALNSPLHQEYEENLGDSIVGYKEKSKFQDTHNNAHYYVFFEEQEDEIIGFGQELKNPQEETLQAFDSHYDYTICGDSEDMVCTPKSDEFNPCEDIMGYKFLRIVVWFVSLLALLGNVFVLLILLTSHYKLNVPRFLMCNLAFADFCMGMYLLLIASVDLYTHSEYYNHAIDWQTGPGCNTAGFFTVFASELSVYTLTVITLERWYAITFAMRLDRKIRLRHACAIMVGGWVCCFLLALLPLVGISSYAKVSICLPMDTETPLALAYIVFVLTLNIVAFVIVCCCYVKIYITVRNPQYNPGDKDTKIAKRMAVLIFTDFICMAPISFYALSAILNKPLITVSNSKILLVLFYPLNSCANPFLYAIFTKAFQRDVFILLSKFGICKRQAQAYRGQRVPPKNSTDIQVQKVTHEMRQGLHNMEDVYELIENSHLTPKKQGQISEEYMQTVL
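Read-out is FRET at 665 nm (cryptate excitation 337 nm) from a cryptate-tagged anti-cAMP antibody, competed by cell cAMP against cAMP-d2. Compounds are tested on freshly harvested TSHR cells challenged with 4nM TSH (EC80) for 2 hours at 37 deg C.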
ELG1 DNA repair – ELG1-dependent DNA repair inhibition. HEK293T ELG1-luciferase reporter, luminescence, 16 h; DNA damage induced by 5-fluorouridine. 330,000 tested, 2.3% active. Potency, µM (series often up to 46.1 µM), inactives show at the top dose activity change, negative = inhibition, usual class: inhibitors; note: potency is the fitted concentration of half-maximal effect; nearly all actives have a fitted effect of over 55% in size
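DMSO vehicle served as the neutral condition. Each well held 2,000 cells given 5-fluorouridine plus compound; after 16 hr at 37 °C/5% CO2, ONE-Glo was added and luciferase measured 30 min later.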
RORgamma inh – ROR gamma (mouse) transcription inhibition; 310,000 tested, 5.4% active; Potency, µM (highest dose often 53.6 µM), for the others: at the top dose activity change, negative = inhibition, most hits filed as inhibitors; AID 2551; P51450; Drosophila S2 Gal4-RORgamma UAS-luciferase reporter, 20 h; note: potency is the fitted concentration of half-maximal effect; nearly all actives have a fitted effect of over 60% in size
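Stable Schneider cell line, Gal4 DNA-binding domain fused to ROR gamma, UAS-luciferase. Cmpd 1 hr RT → CuSO4 700 uM final → 20 hr RT → luciferase reagent 10 min → luminescence.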
VP16 counter – Gal4-VP16 reporter inhibition counter-screen; Potency, µM (top dose mostly 53.6 µM), inactives show at the top dose activity, negative = inhibition, most hits filed as inhibitors; 310,000 tested, 3.5% active; AID 2546; Drosophila S2 Gal4-VP16 UAS-luciferase, luminescence, 20 h;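 note: Gal4-VP16 expression switched on by copper sulfate through the metallothionein promoter; potency is the fitted concentration of half-maximal effect; nearly all actives have a fitted effect of over 50% in size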
An asterisk follows results filed as active; u = inconclusive; x = no result shown. Sampled rows, rich in hits. Any-hit rate of the full collection: about 7.5%. Unless noted, calls come from the whole dose curve; as a rule, active = well fitted curve in the direction sought with a large enough effect; inconclusive = small, poorly fitted or top-dose-only effect, or another doubt; inactive = no such curve, though single readings can be large; an effect the other way counts as inactive or inconclusive. Unless noted, % is set by controls: 0 for no effect and ±100 for the full control effect.

SMILES | B2AR arrestin | TSHR antagonist | ELG1 DNA repair | RORgamma inh | VP16 counter
Cc1ccc(-c2nn(-c3ccccc3)cc2CN(Cc2ccccc2)C(=O)c2ccco2)o1 | 0% | 0 | 18µM* | u | -86%
Oc1cc(-n2cccn2)c(O)cc1-n1cccn1 | 0% | -10 | u | u | 13µM*
O=C(COc1cc(Cl)c(Cl)cc1Cl)N1CCN(c2ccccn2)CC1 | 0% | 4 | 19% | -5% | -11%
Cc1nn(Cc2ccc(Cl)c(Cl)c2)c(C)c1NC(=O)c1noc2c1CCCCC2 | 0% | -2 | 1% | u | u
O=C(Nc1ccc(-c2n[nH]c(=S)o2)cc1)c1ccccc1Br | 0% | -12 | 7% | -44% | -16%
Cc1cc(NC(=O)CN(C)S(=O)(=O)c2ccc(-c3ccc(=O)[nH]n3)s2)ccc1Br | 0% | 1 | 24% | 13µM* | u
Cc1ccc(S(=O)(=O)N(C)C)cc1NC(=O)c1ccccc1SCC(=O)N1CCCC1 | 0% | -16 | -18% | x | x
CN(C)c1ccc(C(=O)Nc2nc3c(s2)CCCC3)cc1 | 0% | -39 | u | 5.6µM* | 11µM*
COc1cc2c(cc1OC)OC(C)(C)C=C2 | x | x | x | 12% | 6%
Nc1c(C(=O)Nc2ccccc2Cl)nnn1-c1ccc2c(c1)OCCO2 | -1% | -16 | u | 0.056µM* | u
CC(OC(=O)c1ccc(CN2CCCC2=O)cc1)C(=O)Nc1ccc(Cl)cc1 (stereo unspecified) | 0% | 17 | -16% | x | x
Cc1cc(NS(=O)(=O)c2ccc(NC(=O)COc3ccc(C#N)cc3)cc2)nc(C)n1 | 0% | x | 0% | x | x
CC1(C)Cc2ccccc2-c2nnc(SCC(=O)N3CCN(c4ccccc4)CC3)n21 | 0% | -24 | 15µM* | 6% | -15%
O=C(/C=C/c1cccc(Cl)c1)Nc1ncccn1 | 0% | 8 | u | 31% | 21%
COC(=O)[C@]1(Cc2ccccc2)N[C@H](CN(C)C(=O)COc2ccccc2)[C@@H]2C(=O)N(Cc3ccccc3)C(=O)[C@@H]21 | -1% | 10 | 0% | x | x
CCCCCCCCCCCCC/C=C/[C@@H](O)[C@H](CO)NC(=O)CCCCC | x | x | x | 4% | -10%
Cc1ccc(N=Cc2c(O)ccc3ccccc23)cc1F | 0% | 34 | u | 5µM* | u
S=C(NCc1ccccc1)Nc1nccs1 | 0% | -2 | 13% | 0.89µM* | 1.3µM*
Cc1cc(C)n(-c2nc(NCCC(C)C)c3c4c(sc3n2)COC(C)(C)C4)n1 | 0% | 11 | 18µM* | 0.63µM* | -12%
Cc1c(NC(=O)CSc2ccc(Cl)cc2)cccc1-c1nc2ncccc2o1 | 0% | -17 | 9.2µM* | -27% | -10%
CCn1cc([N+](=O)[O-])c(C(=O)N2N=C(c3ccc4ccccc4c3)CC2c2ccccc2O)n1 (stereo unspecified) | 0% | 9 | u | -6% | -28%
O=C(N/N=C/c1ccc(Br)s1)c1cccnc1 | u | 3 | 6% | 1.3µM* | 16µM*
Cc1c(C(=O)Nc2nc3ccccc3[nH]2)oc2ccccc12 | 0% | 2 | u | 0.89µM* | 5µM*
CC1(C)Cc2c(C#N)c(NCCN3CCOCC3)nc(-c3ccco3)c2CO1 | 4% | x | u | 0% | -8%
COc1ccc(C(=O)NNC2=C(C(=O)C(F)(F)F)CCC2)cc1 | 0% | 0 | u | 14µM* | u
CCn1c(NCc2cc(OC)ccc2OC)nc2ccccc21 | 0% | 6 | u | -26% | 24%
COc1cc(C(c2c(C)[nH][nH]c2=O)c2c(C)[nH][nH]c2=O)ccc1OC(=O)c1cccc([N+](=O)[O-])c1 | 0% | 19 | 8% | 21% | 9%
